The source made the active and inactive calls. Unless noted, no rule for the calls is given here.
How the values were obtained:
[1] = compounds binding Alexa647 anti-His antibody – biochemical, small-molecule microarray, 635 nm fluorescence, artefact control for SMM control protein annotation, primary screen (AID 1128); conditions: higher = more signal;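 also: score merges feature fluorescence with signal-to-noise for each printed compound spot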
[2] = system: Human papillomavirus type 1a E7 protein (residues 1-88); test: HPV1a E7 small-molecule binders, primary screen, biochemical, small-molecule microarray, residues 1-88, 635 nm (AID 1129); conditions: small-molecule microarray binding, fluorescence 635 nm; higher = more signal
[3] = molecular target: Focal adhesion kinase 1 (Homo sapiens) (UniProt Q05397); test: PTK2 protein binding on printed compound slides – biochemical, small-molecule microarray, 635/667 nm fluorescence, BSA, DTT, primary screen (AID 1130); conditions: 635 nm fluorescence, higher = more signal;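 also: composite of spot emission at 667 nm and signal to noise over triplicate slides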
Sequence of Focal adhesion kinase 1 (Homo sapiens) (Q05397 whole entry, looked up): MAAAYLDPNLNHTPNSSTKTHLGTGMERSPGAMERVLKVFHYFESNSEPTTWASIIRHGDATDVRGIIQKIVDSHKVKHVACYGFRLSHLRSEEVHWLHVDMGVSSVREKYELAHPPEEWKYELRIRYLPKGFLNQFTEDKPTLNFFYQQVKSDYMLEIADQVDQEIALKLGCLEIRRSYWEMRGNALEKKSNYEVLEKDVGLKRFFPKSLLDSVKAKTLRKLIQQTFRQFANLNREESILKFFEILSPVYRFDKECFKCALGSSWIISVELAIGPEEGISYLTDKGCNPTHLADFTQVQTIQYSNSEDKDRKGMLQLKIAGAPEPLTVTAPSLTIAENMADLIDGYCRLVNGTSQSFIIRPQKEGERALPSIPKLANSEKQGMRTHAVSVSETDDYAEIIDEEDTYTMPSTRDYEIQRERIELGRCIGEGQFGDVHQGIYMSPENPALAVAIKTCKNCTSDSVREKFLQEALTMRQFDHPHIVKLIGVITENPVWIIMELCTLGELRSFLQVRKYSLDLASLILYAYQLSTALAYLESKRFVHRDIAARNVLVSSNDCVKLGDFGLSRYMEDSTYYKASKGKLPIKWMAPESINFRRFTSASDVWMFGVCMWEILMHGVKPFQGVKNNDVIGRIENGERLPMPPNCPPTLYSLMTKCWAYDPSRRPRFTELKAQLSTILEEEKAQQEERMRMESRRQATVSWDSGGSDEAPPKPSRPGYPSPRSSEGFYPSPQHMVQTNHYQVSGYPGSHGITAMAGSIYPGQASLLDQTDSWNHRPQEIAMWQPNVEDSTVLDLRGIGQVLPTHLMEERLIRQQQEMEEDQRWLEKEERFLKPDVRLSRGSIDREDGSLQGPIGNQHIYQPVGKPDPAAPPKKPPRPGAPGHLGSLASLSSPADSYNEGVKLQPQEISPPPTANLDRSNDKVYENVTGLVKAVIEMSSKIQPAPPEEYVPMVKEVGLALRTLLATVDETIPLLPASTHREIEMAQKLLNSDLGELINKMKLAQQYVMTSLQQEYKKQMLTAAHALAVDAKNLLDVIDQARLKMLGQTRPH

[4] = system: Fibrinogen (Alexa647-labelled); test: Alexa647-fibrinogen binding to printed small molecules – biochemical, small-molecule microarray, 635/667 nm fluorescence, artefact control for SMM control-protein annotation, profiling panel (AID 1131); conditions: fibrinogen-A647 binding fluorescence, higher = more signal;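 also: z-score merges 667 nm fluorescence with per-spot signal-to-noise over triplicate slides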
[5] = molecular target: Follistatin (Homo sapiens) (UniProt P19883); test: FST protein binding to printed compounds – biochemical, small-molecule microarray, 635/667 nm fluorescence, primary screen (AID 1132); conditions: 635 nm fluorescence, higher = more signal
Sequence of Follistatin (Homo sapiens) (P19883 whole entry, looked up): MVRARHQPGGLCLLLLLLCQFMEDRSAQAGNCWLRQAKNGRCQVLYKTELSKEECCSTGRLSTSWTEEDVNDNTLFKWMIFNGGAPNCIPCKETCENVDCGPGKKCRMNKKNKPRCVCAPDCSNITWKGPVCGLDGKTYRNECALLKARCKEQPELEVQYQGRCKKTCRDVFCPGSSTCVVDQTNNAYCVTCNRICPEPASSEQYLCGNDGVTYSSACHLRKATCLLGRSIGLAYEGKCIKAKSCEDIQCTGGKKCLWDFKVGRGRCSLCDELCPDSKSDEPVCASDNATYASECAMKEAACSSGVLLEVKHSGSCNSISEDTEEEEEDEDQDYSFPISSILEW

[6] = molecular target: Fibroblast growth factor 2 (Homo sapiens) (UniProt P09038); test: basic fibroblast growth factor binding to printed compounds – biochemical, small-molecule microarray, 635/667 nm fluorescence, primary screen (AID 1133); conditions: FGF2, fluorescence 635/667, higher = more signal
Sequence of Fibroblast growth factor 2 (Homo sapiens) (P09038 whole entry, looked up): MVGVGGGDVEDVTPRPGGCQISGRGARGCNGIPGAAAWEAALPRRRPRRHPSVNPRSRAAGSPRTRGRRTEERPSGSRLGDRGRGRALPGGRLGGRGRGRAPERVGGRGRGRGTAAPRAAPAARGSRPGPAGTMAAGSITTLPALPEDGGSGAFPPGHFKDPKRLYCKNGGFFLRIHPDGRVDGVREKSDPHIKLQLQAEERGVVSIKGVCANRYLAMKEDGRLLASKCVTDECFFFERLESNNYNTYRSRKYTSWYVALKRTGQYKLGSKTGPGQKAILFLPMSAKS

[7] = JC-1 mitochondrial potential readout, lung cancer cells – cell-based, A549, JC-1 fluorescence, basal, 24 h, 100 nL, profiling panel (AID 1138); conditions: higher = more signal;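 also: A549 lung adenocarcinoma cells under basal conditions with no added stimulus; test concentration not given here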
[8] = system: Lefty1; test: Lefty1 protein binding to printed compounds – biochemical, small-molecule microarray, 635/667 nm fluorescence, primary screen (AID 1139); conditions: fluorescence 635/667, higher = more signal
[9] = system: wheat germ agglutinin (Triticum aestivum), Alexa647-labelled; test: Alexa647-WGA lectin binding to printed small molecules – biochemical, small-molecule microarray, 635/667 nm fluorescence, artefact control for SMM control-protein annotation, profiling panel (AID 1140); conditions: WGA-A647 binding, 635 nm fluorescence, higher = more signal;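 also: score merges 667 nm feature emission with signal to noise over triplicate slides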
[10] = molecular target: Luciferin 4-monooxygenase (Photinus pyralis) (UniProt P08659); test: inhibition of purified Photinus pyralis luciferase – biochemical, luminescence, purified enzyme, 2006 set, primary screen (AID 1141); conditions: purified firefly luciferase, SteadyGlo luminescence, 30 min; higher = more signal, called active from +8 up or from −8 down;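 also: cell-free assay with purified firefly luciferase at 100 ng per well in PBS; test concentration not given here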
Sequence of Luciferin 4-monooxygenase (Photinus pyralis) (P08659 whole entry, looked up): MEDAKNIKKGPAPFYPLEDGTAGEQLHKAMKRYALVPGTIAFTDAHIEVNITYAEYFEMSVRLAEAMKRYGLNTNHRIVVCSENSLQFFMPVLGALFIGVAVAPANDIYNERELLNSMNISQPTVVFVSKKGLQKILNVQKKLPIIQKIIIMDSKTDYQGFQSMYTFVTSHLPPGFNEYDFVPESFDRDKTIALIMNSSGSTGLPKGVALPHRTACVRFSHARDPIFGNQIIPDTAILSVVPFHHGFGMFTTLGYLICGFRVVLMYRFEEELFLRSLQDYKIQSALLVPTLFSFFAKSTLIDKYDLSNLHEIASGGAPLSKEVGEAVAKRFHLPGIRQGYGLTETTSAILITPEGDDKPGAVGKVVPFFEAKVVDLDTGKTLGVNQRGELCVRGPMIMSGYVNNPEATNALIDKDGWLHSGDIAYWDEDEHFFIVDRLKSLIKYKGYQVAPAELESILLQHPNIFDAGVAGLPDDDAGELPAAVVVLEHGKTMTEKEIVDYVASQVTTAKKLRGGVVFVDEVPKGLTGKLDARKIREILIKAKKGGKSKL

[11] = system: Wnt5a (protein binding on small-molecule microarray); test: small molecules binding Wnt5a protein – biophysical, small-molecule microarray, 635/667 nm fluorescence, primary screen (AID 1142); conditions: 635 nm fluorescence, higher = more signal;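 also: fluorescence read at 667 nm with signal to noise per printed feature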
[12] = ATP-based viability of Huh7 replicon cells – cell-based, CellTiter-Glo luminescence, basal, 48 h, cytotoxicity control for HCV replication inhibitor project, primary screen (AID 1143); conditions: higher = more signal, called active from +8 up or from −8 down;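 also: Huh7 hepatoma cells carrying a hepatitis C replication reporter with no stimulus; test concentration not given here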
[13] = Pseudomonas biofilm growth suppression – PAO1 strain, BacTiter-Glo luminescence, LB-PBS, primary screen (AID 1144); conditions: P. aeruginosa PAO1 biofilm, 12 h, higher = more signal
[14] = basal CRE-LacZ reporter activity in PC12 – cell-based, unstimulated, primary screen (AID 1145); conditions: no forskolin, luminescence, 4.5 h, higher = more signal, called active from +8 up or from −8 down
[15] = forskolin-driven CRE-LacZ activity in PC12 – cell-based, CRE-LacZ reporter, forskolin-stimulated, primary screen (AID 1146); conditions: luminescence, 4.5 h, higher = more signal, called active from +8 up or from −8 down;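 also: PC12 cells with 6xCRE LacZ reporter stimulated by forskolin 10 µM; beta-galactosidase reporter signal reflecting CREB driven transcription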
[16] = molecular target: Streptavidin (Streptomyces avidinii) (UniProt P22629); test: compounds binding control protein streptavidin – biophysical, small-molecule microarray, 635/667 nm fluorescence, artefact control for SMM compound annotation, primary screen (AID 1147); conditions: higher = more signal;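 also: signal reflects streptavidin binding to arrayed compounds as a control protein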
Sequence of Streptavidin (Streptomyces avidinii) (P22629 whole entry, looked up): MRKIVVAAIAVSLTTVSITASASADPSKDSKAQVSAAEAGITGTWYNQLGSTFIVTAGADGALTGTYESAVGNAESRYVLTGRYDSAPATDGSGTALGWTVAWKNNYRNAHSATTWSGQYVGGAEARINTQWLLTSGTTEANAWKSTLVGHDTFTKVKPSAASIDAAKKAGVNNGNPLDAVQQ

[17] = probe aInhba binding on compound microarray – biochemical, small-molecule microarray, 635/667 nm fluorescence, primary screen (AID 1148); conditions: higher = more signal;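 also: score merges 667nm spot fluorescence with signal-to-noise for antibody binding to printed compounds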
[18] = molecular target: Torsin-1A (Homo sapiens) (UniProt O14656); test: TOR1A wild-type binding on microarray – cell lysate, small-molecule microarray, lysate, 635/667 nm, primary screen (AID 1149); conditions: COS7 hTOR1A-WT lysate, 635 nm fluorescence, higher = more signal
Sequence of Torsin-1A (Homo sapiens) (O14656 whole entry, looked up): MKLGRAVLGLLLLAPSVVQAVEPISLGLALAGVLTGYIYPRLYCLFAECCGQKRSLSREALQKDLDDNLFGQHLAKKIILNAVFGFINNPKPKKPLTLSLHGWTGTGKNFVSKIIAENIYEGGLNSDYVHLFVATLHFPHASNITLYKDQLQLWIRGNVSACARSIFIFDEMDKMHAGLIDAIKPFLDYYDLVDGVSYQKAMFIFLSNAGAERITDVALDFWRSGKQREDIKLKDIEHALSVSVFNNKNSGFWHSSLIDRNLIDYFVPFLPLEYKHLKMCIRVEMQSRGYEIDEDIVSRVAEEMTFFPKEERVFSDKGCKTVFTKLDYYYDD

[19] = molecular target: Torsin-1A (Homo sapiens) (UniProt O14656); test: torsin A mutant lysate binding on microarrays – cell lysate, small-molecule microarray, COS7 lysate, 635/667 nm fluorescence, primary screen (AID 1150); conditions: COS7 hTOR1A mutant lysate, 635 nm fluorescence, higher = more signal;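 also: score pools 667 nm emission and signal to noise measuring lysate protein binding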
[20] = system: Sonic hedgehog protein (Shh); test: Sonic hedgehog microarray binding compounds – biochemical, small-molecule microarray, 635/667 nm fluorescence, primary screen (AID 1151); conditions: 635 nm fluorescence, higher = more signal;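 also: Shh protein binding to compounds spotted on small-molecule microarray slides; score combines spot fluorescence intensity with signal-to-noise across triplicate slides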

SMILES | composite z-score [1] | composite z-score [2] | composite z-score [3] | composite z-score [4] | composite z-score [5] | composite z-score [6] | z-score [7] | composite z-score [8] | composite z-score [9] | z-score [10] | composite z-score [11] | z-score [12] | z-score [13] | z-score [14] | z-score [15] | composite z-score [16] | composite z-score [17] | composite z-score [18] | composite z-score [19] | composite z-score [20]
O=C1N(CCS(=O)(=O)c2ccccc2)c2ccccc2C[C@@]12COC(c1ccc(OCCCO)cc1)=N2 | 2.83 | 1.25 | 1.16 | 0.962 | 1.28 | 0.87 | -0.0718 | 0.222 | 0.611 | -1.63 (inactive) | 0.576 | -1.46 (inactive) | 0.261 (inactive) | 0.218 (inactive) | -0.151 (inactive) | 0.906 | 0.362 | 0.784 | 0.967 | 0.534
COC(=O)C[C@H]1O[C@]2(C(=O)N(Cc3ccccc3)c3ccc(NC(C)=O)cc32)[C@@H](C)[C@@H]1[Si](C)(C)c1ccc(OC)cc1 | 0.242 | 0.822 | -0.0722 | 0.483 | 0.528 | 0.52 | -0.922 | 0.68 | 0.657 | 0.531 (inactive) | 0.0998 | -0.796 (inactive) | 0.695 (inactive) | 1.84 (inactive) | -0.792 (inactive) | 0.174 | -0.251 | -0.0471 | 0.033 | 0.978
COCCOC(=O)N1C(=O)[C@@]2(c3cc(C#Cc4ccc(OC)cc4)ccc31)[C@H](C(=O)N1CCN(c3ncccn3)CC1)[C@H]1C(=O)O[C@H](c3ccccc3)[C@H](c3ccccc3)N1[C@@H]2c1ccc(O)cc1 | 0.136 | 0.64 | 1.2 | -0.126 | 0.755 | 0.633 | -0.334 | 0.331 | 0.428 | -0.938 (inactive) | -0.0081 | -3.61 (inactive) | -1.03 (inactive) | -0.191 (inactive) | 0.0921 (inactive) | -0.0988 | -0.0762 | 0.561 | -0.007 | 0.736
CCCCCN1CC=CC23O[C@@H]4C=CCOC(=O)[C@@H]4[C@H]2C(=O)N(CCCO)[C@@H]3C1=O (stereo not given in full) | 1.5 | 0.789 | 0.532 | -1.05 | 0.105 | -0.128 | -0.483 | 0.632 | -0.895 | -0.0247 (inactive) | -0.465 | -2.93 (inactive) | -1.87 (inactive) | -1.85 (inactive) | -0.771 (inactive) | -0.866 | -0.208 | 2.03 | 2.31 | 1.25
COC(=O)C(CC#Cc1ccc2c(c1)[C@]1(C(=O)N2)[C@H](c2ccc(OCCO)cc2)N2[C@H](c3ccccc3)[C@H](c3ccccc3)OC(=O)[C@H]2[C@@H]1C(=O)NC[C@H](O)c1ccccc1)C(=O)OC | 1.06 | 1.23 | 0.751 | 0.849 | 0.966 | 0.387 | -0.816 | 0.346 | 1.16 | -1.67 (inactive) | 0.593 | -1.17 (inactive) | -0.923 (inactive) | 0.0384 (inactive) | -0.926 (inactive) | 0.472 | 0.0442 | 0.413 | 0.532 | 1.4
COC(=O)[C@]1(Cc2ccccc2N=[N+]=[N-])N=C(c2ccc(OCCCO)cc2)O[C@@H]1c1ccccc1N=[N+]=[N-] | 2.87 | 0.825 | 0.188 | 0.482 | 1.25 | -0.0133 | -0.856 | 0.131 | 0.149 | -1.42 (inactive) | -0.104 | -5.35 (inactive) | 0.337 (inactive) | 2.85 (inactive) | -1.04 (inactive) | 0.105 | -0.0762 | -1.45 | 0.283 | 0.765
[N-]=[N+]=Nc1ccccc1[C@@H]1OC(c2ccc(OCCCO)cc2)=N[C@]1(CCS(=O)(=O)c1ccccc1)C(=O)N1CCOCC1 | 1.48 | 1.26 | 0.488 | 1.02 | 1.33 | 0.544 | 1.13 | 0.541 | 1.3 | -12.9 (active) | 1.3 | -2.26 (inactive) | -0.199 (inactive) | 1.8 (inactive) | -1.49 (inactive) | 1.52 | 0.165 | 0.46 | 1.63 | -0.29
CCCCCN1CC=CC23O[C@@H]4/C=C\CCCOC(=O)C4[C@H]2C(=O)N(CCCCCCO)[C@@H]3C1=O (stereo not given in full) | 0.599 | 0.906 | 0.929 | -2.05 | -0.679 | -0.964 | 1.05 | 0.0393 | 1.14 | -3.28 (inactive) | -0.686 | -1.95 (inactive) | -2.51 (inactive) | -1.44 (inactive) | -0.43 (inactive) | -1.21 | -0.128 | 0.61 | 0.474 | 0.124
CCOC(=O)C[C@H]1[C@H](OC(=O)c2ccccc2-c2ccccc2)[C@@H](NC(=O)c2ccc3ccccc3c2)c2cc(OCCCO)ccc2N1C(=O)c1ccc2ccccc2n1 | 0.0868 | 0.635 | -0.0301 | 0.0467 | 0.874 | 0.306 | 0.988 | 0.543 | 0.119 | 0.667 (inactive) | 0.0952 | 0.0364 (inactive) | -0.756 (inactive) | 0.311 (inactive) | 0.429 (inactive) | 0.162 | -0.0087 | 0.335 | 0.0486 | 0.575
CCOC(=O)C[C@H]1[C@H](OC(=O)c2ccc(C(=O)c3ccccc3)cc2)[C@@H](NC(=O)C2CCCCC2)c2cc(OCCCO)ccc2N1C(=O)c1ccccc1 | 0.447 | 0.881 | 0.211 | 0.636 | 0.27 | 0.0816 | 2.14 | 0.166 | 0.203 | -0.46 (inactive) | 0.177 | -0.361 (inactive) | 0.441 (inactive) | 2.06 (inactive) | -0.0298 (inactive) | 0.767 | 0.58 | 0.342 | 0.358 | 1.31

Reference: PubChem BioAssay
